This note sets out measurements from ChEMBL document CHEMBL3988442, “University of Dundee, Small-Polar-MMV Screening Library” (2021).

Set-up in all cases: scale not given: direction of the effect not stated beside the values
Experiment [1] deals with Protein translocase subunit SecA (Escherichia coli (strain K12)) (UniProt P10408). As to the kind of experiment: Assay to Identify E. coli SecA ATPase Inhibitors. It is filed as functional. The conditions noted are these: 30 µM.
Experiment [2] concerns the target T1, Ubiquitin-activating enzyme e1, putative (Leishmania donovani (strain BPK282A1)) (UniProt E9BSI1).
T1 sequence (whole entry): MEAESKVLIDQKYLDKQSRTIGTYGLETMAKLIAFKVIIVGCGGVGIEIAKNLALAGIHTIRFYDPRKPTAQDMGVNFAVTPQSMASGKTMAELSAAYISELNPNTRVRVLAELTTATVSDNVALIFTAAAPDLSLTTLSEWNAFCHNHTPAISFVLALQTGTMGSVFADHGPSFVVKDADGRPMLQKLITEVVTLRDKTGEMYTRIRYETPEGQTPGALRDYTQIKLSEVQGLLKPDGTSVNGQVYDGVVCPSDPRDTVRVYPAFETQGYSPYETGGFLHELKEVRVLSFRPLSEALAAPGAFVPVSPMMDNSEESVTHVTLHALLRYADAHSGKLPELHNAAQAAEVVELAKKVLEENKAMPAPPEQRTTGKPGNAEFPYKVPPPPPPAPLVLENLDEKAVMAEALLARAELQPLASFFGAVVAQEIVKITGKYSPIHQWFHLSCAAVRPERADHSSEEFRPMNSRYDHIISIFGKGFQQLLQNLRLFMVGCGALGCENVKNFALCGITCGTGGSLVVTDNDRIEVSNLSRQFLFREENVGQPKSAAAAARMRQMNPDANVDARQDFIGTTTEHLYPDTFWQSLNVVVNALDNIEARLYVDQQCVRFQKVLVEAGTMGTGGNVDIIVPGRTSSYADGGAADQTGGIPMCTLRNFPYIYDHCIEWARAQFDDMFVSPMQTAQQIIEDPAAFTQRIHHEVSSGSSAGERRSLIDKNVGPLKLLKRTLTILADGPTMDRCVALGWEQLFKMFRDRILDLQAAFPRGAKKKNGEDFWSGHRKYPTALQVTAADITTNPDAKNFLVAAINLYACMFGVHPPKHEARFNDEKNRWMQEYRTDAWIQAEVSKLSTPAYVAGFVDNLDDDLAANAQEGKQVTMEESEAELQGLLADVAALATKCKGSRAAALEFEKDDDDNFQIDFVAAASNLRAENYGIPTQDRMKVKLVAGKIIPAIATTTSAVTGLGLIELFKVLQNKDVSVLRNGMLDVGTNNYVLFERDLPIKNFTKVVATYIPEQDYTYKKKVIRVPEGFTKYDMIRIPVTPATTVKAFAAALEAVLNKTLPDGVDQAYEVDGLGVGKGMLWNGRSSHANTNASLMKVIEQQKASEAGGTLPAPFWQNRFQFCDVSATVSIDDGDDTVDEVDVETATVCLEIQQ
Put plainly: Leishmania donovani Ubiquitin Activating Enzyme (LdE1). The class given is functional. The conditions noted are these: 30 µM.

Experiment [3] addresses AMP-activated protein kinase, AMPK (Homo sapiens) (UniProt P54646+O43741+P54619+Q9UGJ0+Q9Y478+Q13131+Q9UGI9). Put plainly: AMP-dependent Kinase enzyme assay. An in vitro enzyme assay that detects ADP turnover that is directly proportional to AMPK activity. This uses naive AMPK that is activated during the assay with MK-8722. The conditions noted are these: 30 µM. It is filed as functional.

The target in experiment [4] is Sialic acid-binding Ig-like lectin 9 (Homo sapiens) (UniProt Q9Y336). Put plainly: Hs-Siglec9 ALPHAscreen SOP 20170721. The conditions noted are these: 10 µM. (Bead proximity is the source of the signal in Alpha formats.)
Sialic acid-binding Ig-like lectin 9 (Homo sapiens), sequence (Q9Y336 whole entry): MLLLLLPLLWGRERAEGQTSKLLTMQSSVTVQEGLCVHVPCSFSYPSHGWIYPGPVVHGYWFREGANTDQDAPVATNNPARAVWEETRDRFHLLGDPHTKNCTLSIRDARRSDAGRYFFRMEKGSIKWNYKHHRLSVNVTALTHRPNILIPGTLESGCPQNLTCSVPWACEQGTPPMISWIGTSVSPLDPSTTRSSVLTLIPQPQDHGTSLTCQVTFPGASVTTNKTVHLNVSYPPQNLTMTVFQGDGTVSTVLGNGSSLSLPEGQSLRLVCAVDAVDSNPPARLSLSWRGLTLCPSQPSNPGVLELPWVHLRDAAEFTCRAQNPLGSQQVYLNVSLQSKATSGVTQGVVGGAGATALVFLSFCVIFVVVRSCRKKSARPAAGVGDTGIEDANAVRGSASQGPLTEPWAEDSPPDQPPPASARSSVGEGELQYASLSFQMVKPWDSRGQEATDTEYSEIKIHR
For a further experiment, the system named is Trypanosoma cruzi. Put plainly: Trypanosoma cruzi phosphomannomutase and mannose-1-phosphate guanylyltransferase assay. The class given is functional. The conditions noted are these: 10 µM.
In experiment [5] the target is T2, Arginase-2, mitochondrial (Homo sapiens) (UniProt P78540).
T2 sequence (whole entry): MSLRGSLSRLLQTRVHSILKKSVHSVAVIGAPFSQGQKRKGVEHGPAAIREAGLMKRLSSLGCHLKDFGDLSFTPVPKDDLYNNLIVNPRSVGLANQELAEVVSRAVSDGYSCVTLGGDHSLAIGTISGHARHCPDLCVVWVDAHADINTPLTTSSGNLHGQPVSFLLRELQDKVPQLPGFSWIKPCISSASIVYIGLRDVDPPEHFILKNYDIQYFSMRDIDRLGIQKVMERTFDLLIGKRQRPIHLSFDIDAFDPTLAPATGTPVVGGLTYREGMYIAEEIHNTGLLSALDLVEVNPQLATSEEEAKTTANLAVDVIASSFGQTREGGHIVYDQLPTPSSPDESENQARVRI
Put plainly: in vitro enzyme assay to detect the production of urea directly proportional to the activity of Arginase II. Also: in the data most compounds retested in dose-response had high values. The class given is functional. Conditions: 33.3 µM.

Experiment [6] has as its target T3, Proteasome subunit beta (Trypanosoma cruzi) (UniProt O96673).
T3 sequence (whole entry): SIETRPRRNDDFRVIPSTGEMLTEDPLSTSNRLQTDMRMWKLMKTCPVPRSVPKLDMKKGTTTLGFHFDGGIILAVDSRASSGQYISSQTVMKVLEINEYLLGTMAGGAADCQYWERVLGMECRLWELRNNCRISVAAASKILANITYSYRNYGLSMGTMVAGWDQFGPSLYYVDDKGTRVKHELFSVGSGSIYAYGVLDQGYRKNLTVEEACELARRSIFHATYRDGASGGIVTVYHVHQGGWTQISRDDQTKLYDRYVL
Put plainly: Trypanosoma cruzi proteasome chymotrypsin-like activity (TcProtChymo) assay. Also: in the data most compounds retested in dose-response had high values. It is filed as functional. Conditions: 9.37 µM.

For another experiment, the species on record is Homo sapiens. Put plainly: To identify inhibition of the IFN signalling (Jak-Stat) pathway via expression of an eGFP reporter gene under the control of an IFN-stimulated response element (ISRE) containing MxA promoter. It is filed as functional. The conditions noted are these: 30 µM. A general note: Reporter assays use an easily measured gene product as a stand-in for the process of interest.

Experiment [7] addresses T4, Tyrosyl-tRNA synthetase, putative (Trypanosoma cruzi (strain CL Brener)) (UniProt Q4DSP6).
T4 sequence (whole entry): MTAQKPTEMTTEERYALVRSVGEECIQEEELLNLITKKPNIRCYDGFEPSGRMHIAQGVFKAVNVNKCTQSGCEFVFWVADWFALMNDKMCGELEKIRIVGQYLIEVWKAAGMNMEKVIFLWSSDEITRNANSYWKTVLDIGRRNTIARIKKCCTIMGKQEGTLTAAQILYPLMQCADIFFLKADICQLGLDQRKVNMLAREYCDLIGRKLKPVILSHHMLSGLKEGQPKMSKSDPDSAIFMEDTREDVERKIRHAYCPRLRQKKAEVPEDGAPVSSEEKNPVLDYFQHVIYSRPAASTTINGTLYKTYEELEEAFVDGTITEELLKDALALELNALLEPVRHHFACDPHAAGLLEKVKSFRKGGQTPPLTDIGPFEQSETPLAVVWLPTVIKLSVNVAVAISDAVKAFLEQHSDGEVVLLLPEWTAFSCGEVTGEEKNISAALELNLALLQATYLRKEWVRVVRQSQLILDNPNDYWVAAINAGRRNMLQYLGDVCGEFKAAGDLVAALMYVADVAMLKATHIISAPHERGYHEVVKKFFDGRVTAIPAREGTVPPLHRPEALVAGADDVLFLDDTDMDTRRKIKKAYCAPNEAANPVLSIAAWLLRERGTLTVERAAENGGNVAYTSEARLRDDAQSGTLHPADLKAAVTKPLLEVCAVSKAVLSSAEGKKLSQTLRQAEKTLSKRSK
Put plainly: Trypanosoma cruzi tyrosyl tRNA synthetase (TcYRS) _High Tyrosine SOP. Also: in the data most compounds retested in dose-response had high values. Conditions: 30 µM. The class given is functional.

Experiment [8] addresses T4, Tyrosyl-tRNA synthetase, putative (Trypanosoma cruzi (strain CL Brener)). As to the kind of experiment: Trypanosoma cruzi tyrosyl tRNA synthetase (TcYRS) SOP. Conditions: 30 µM. The class given is functional.
Experiment [9] deals with Chromo domain-containing protein 1 (Saccharomyces cerevisiae (strain ATCC 204508 / S288c) (Baker's yeast)) (UniProt P32657). As to the kind of experiment: ScCHD-1 Enzyme Inhibition Assay. Also: in the data most compounds retested in dose-response had high values. It is filed as functional. Conditions: 30 µM.
Chromo domain-containing protein 1 (Saccharomyces cerevisiae (strain ATCC 204508 / S288c) (Baker's yeast)), sequence (P32657 whole entry, the tested form may be a part): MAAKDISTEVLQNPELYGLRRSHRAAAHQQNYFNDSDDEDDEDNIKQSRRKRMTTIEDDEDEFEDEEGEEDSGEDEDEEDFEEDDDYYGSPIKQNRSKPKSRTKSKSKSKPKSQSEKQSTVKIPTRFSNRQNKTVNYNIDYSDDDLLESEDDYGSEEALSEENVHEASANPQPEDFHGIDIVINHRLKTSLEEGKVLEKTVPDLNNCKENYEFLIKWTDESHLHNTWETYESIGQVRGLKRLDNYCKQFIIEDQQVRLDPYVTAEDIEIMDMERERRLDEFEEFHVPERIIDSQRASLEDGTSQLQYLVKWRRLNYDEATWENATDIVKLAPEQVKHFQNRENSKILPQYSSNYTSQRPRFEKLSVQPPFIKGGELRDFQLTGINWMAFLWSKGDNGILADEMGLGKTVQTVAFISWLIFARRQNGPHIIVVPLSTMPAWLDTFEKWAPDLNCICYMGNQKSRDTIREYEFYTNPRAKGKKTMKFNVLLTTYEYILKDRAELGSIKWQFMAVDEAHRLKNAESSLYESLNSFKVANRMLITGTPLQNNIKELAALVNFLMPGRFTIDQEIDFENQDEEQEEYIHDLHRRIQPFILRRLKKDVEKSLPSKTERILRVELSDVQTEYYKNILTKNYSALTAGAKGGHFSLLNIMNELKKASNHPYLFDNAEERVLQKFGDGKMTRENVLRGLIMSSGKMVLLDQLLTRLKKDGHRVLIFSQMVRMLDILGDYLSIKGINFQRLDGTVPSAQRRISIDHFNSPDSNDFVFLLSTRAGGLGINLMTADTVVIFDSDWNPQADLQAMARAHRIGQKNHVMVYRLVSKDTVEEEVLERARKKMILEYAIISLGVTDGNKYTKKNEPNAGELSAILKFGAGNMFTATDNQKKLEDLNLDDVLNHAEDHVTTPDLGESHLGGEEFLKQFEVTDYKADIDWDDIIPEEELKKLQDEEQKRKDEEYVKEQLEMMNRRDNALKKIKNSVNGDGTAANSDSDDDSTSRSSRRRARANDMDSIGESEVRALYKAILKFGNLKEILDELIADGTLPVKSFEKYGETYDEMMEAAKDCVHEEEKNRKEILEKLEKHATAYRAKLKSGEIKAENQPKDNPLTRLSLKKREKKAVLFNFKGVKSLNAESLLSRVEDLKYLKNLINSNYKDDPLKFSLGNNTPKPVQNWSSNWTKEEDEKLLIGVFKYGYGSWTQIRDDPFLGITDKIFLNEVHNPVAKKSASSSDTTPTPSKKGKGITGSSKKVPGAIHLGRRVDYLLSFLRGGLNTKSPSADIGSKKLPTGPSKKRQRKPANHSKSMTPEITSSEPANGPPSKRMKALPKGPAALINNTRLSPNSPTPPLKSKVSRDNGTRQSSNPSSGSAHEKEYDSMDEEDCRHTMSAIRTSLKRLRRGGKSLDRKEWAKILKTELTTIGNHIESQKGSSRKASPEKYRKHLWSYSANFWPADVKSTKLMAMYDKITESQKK

For some assays here: Results with a measured potency or affinity are listed apart.

Protein translocase subunit SecA (Escherichia coli (strain K12)), sequence (P10408 whole entry): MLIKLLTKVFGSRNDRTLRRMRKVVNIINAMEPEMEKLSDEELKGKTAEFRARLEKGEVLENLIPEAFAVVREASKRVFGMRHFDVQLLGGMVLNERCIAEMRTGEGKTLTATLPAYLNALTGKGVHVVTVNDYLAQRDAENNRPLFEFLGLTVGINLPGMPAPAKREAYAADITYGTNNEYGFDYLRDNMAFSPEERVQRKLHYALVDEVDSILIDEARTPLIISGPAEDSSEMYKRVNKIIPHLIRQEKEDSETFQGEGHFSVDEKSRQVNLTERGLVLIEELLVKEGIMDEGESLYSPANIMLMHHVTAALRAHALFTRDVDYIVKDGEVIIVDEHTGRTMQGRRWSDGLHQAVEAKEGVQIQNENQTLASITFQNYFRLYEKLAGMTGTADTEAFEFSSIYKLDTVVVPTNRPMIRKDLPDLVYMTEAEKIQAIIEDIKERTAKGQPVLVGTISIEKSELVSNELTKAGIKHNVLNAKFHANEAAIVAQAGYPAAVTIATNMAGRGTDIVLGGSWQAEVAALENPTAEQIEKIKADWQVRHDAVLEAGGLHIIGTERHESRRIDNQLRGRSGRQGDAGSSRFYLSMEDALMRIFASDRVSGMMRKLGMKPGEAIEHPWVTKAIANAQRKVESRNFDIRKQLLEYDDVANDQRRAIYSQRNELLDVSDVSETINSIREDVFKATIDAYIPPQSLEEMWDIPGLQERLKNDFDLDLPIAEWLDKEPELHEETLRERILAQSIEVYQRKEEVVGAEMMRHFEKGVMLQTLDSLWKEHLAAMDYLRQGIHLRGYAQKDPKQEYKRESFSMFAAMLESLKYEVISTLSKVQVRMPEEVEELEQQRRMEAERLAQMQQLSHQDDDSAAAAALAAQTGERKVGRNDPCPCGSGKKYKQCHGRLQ

As for `Cn1ccnc1CN1CCN(CC(O)c2ccc(F)c(F)c2)CC1` (stereo not given), the Percent Effect is -8.39% in experiment [1]; 10.4% in experiment [2]; -6.83% in experiment [3]; -0.647% in experiment [4]; -6.93% in the experiment with Trypanosoma cruzi; 1.42% in [5]. Also, the Percent Effect in [6] is 0.507%; in the experiment filed under Homo sapiens, 29.6%; in [7], 0%; in experiment [8], -2.44%; in experiment [9], -2.48%.

As to `CN(Cc1ccc2c(c1)OCCO2)C(=O)NCCc1cnn(C)c1`, the Percent Effect is -2.93% in experiment [1]; 18.9% in experiment [2]; -2.51% in experiment [3]; 14.3% in experiment [4]; -10.3% in the experiment on Trypanosoma cruzi; 0.554% in [5]. Also, the Percent Effect is 14.5% in experiment [6]; 18% in the experiment filed under Homo sapiens; 2.97% in [7]; -1.22% in experiment [8]; -6.78% in experiment [9].

`CCc1n[nH]c(C2CN(CCc3ccncc3)CCO2)n1` (stereo not given): the Percent Effect in [1] is -6.01%; in experiment [2], 3.8%; in [3], 7.99%; in experiment [4], 7.24%; in the experiment on Trypanosoma cruzi, 0.103%; in experiment [5] it was 0.215%. In addition, the Percent Effect is 1.72% in experiment [6]; 14% in the experiment filed under Homo sapiens; 1.04% in experiment [7]; 7.59% in [8]; -9.31% in experiment [9].

On to `CC(C)(C)n1cc(C(=O)N2CCCN(Cc3cccs3)CC2)cn1`, for which the Percent Effect in experiment [1] is -1.01%; in experiment [2], 5.26%; in experiment [3], 3.41%; in experiment [4], 2.97%; in the experiment on Trypanosoma cruzi, -3.57%; in [5] it was 3.45%. Moreover, the Percent Effect in experiment [6] was 9.19%; in the experiment filed under Homo sapiens it was 14.5%; in experiment [7], 1.47%; in [8], 9.76%; in [9], -2.3%.

On to `O=C(c1csc(Br)c1)N1CCCC(n2ccnc2)C1` (stereo not given), for which the Percent Effect in experiment [1] was -3.43%; in experiment [2], 11.4%; in experiment [3], -1.54%; in experiment [4], -8.98%; with Trypanosoma cruzi it was 2.56%; in experiment [5], -5.38%. The Percent Effect is 2.74% in [6]; -8.54% in the experiment listed under Homo sapiens; 2.08% in [7]; 12.7% in [8]; 54.1% in [9].

With `CC(C)(O)CN1CCN(C(=O)c2sccc2C2CC2)CC1`, the Percent Effect in [1] was -3.28%; in experiment [2], 6.33%; in experiment [3] it was 9.46%; in [4] it was 2.31%; with Trypanosoma cruzi it was -2.56%; in experiment [5], 4.09%. In addition, the Percent Effect in [6] is 4.97%; in the experiment filed under Homo sapiens, 1.7%; in experiment [7] it was 3.12%; in experiment [8] it was 2.53%; in experiment [9], -6.63%.

`CN1C(=O)CC(c2cnn(C)c2)C12CCN(C(=O)C1CC=CC1)CC2` (stereo not given): the Percent Effect is -3.3% in experiment [1]; -2.7% in experiment [2]; 6.7% in experiment [3]; 5.51% in [4]; -2.25% in the experiment with Trypanosoma cruzi; -2.23% in experiment [5]. The Percent Effect was 7.2% in experiment [6]; -12.6% in the experiment listed under Homo sapiens; -1.08% in experiment [7]; -2.56% in experiment [8]; 9.24% in [9].

With `CCc1ccc(CNC(=O)N2CCN(Cc3cc(C)no3)CC2)s1`, the Percent Effect in [1] is -3.56%; in experiment [2] it was 15.8%; in experiment [3] it was 7.06%; in experiment [4] it was -6.42%; in the experiment with Trypanosoma cruzi it was -9.24%; in [5], -1.08%. The Percent Effect in experiment [6] is 17.2%; in the experiment listed under Homo sapiens, 13.6%; in experiment [7], 2.46%; in experiment [8] it was 6.17%; in experiment [9], -7.04%.

Consider `COCc1ccc(CNC(=O)C2=NN(c3ccccc3)C(=O)CN2)cc1`, for which the Percent Effect in experiment [1] is -0.976%; in [2], 5.41%; in [3], 6.06%; in experiment [4] it was -1.63%; in the experiment on Trypanosoma cruzi, -9.09%; in [5] it was 1.24%. The Percent Effect in experiment [6] is 14%; in the experiment listed under Homo sapiens, 53.6%; in experiment [7], 3.23%; in [8], 13.6%; in experiment [9], -4.43%.

Regarding `CC1CCCN(C(=O)CCc2cccnc2)C1` (stereo not given), the Percent Effect in experiment [1] is 2.47%; in [2], 17.7%; in [3], 0.257%; in [4], -8.86%; in the experiment with Trypanosoma cruzi, -5.57%; in [5], 6.84%. Moreover, the Percent Effect is 7.29% in experiment [6]; 25.3% in the experiment listed under Homo sapiens; 3.45% in [7]; 16.5% in experiment [8]; -0.749% in [9].
